Results from PubChem BioAssay (NCATS).
Inconclusive results are not listed. Calls of active or inactive are those of the source. Unless noted, calls come from the whole dose curve; as a rule, active = well fitted curve in the direction sought with a large enough effect; inconclusive = small, poorly fitted or top-dose-only effect, or another doubt; inactive = no such curve, though single readings can be large; an effect the other way counts as inactive or inconclusive.

Columns and labels:
[1] = target: Voltage-gated inwardly rectifying potassium channel KCNH2 (Homo sapiens) (UniProt Q12809); experiment: qHTS Assay for Small Molecule Inhibitors of the Human hERG Channel Activity (AID 588834);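 note: top concentration of the series differs between compounds; lower thallium flux fluorescence means stronger hERG block; nearly all actives have a fitted effect of over 50% in size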
Sequence of Voltage-gated inwardly rectifying potassium channel KCNH2 (Homo sapiens) (Q12809 whole entry, looked up): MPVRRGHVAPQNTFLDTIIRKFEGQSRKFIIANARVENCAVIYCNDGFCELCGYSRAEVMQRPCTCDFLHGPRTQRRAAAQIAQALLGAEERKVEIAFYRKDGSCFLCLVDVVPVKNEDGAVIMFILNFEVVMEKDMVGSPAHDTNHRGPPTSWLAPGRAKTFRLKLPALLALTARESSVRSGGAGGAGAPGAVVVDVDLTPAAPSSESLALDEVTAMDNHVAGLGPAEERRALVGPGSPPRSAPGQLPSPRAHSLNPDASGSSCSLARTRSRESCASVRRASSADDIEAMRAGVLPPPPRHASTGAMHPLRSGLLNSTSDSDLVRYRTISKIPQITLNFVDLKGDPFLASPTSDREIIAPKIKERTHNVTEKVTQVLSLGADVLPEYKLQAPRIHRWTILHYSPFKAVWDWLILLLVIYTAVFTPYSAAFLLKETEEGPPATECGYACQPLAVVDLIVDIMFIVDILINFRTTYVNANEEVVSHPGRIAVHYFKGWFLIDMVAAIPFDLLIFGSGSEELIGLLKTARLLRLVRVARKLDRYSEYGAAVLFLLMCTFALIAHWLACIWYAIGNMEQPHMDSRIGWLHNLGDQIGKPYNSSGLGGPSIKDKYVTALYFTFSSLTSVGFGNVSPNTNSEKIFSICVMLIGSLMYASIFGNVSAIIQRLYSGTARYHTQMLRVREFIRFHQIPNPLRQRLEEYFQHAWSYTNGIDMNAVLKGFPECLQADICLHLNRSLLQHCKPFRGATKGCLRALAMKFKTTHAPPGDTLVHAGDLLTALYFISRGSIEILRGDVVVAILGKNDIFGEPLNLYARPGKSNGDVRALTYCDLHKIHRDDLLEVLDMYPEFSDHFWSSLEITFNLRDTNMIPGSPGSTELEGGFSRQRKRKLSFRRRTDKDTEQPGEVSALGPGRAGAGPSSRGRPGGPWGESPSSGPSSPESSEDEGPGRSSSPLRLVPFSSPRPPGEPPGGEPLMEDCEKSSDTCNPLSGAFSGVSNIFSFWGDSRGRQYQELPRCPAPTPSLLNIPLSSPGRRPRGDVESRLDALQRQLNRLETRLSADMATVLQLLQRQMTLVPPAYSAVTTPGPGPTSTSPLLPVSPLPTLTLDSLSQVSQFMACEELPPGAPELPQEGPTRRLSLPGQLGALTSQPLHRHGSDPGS
Summary of the method: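 hERG-BacMam U2OS, 2000 cells/well; 0.7X FluxOR loading 1 hr RT dark; cpd ~10 min 37 °C; stim buffer; FDSS fluorescence 2 min @ 1 s; AC50 Hill fit.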

[2] = S16 Schwann cell viability assay (CellTiter-Glo assay) (AID 624031);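 note: cellular ATP luminescence as a viability measure; series mostly up to about 58 µM; nearly all actives have a fitted effect of over 70% in size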
Summary of the method: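 CellTiter-Glo ATP luminescence counter-screen in untransfected S16 rat Schwann cells, 24h compound exposure at 37 degree Celsius after overnight seeding (500-750 cells/well); response scaled between cell-free wells and DMSO (0% activity), curves classed by r2 and magnitude.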

[3] = S16 Schwann cell PMP22 intronic element firefly luciferase assay (AID 624032); note: series mostly up to about 58 µM; nearly all actives have a fitted effect of over 30% in size
Summary of the method: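 Rat S16 Schwann cells stably carrying a PMP22 intronic element-driven Fluc reporter were seeded overnight, then exposed to compounds for 24 h at 37 °C. Luminescence was normalized to PTC124 (positive control) and DMSO (0% activity).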

[4] = S16 Schwann cell PMP22 intronic element beta-lactamase assay (AID 624044; calls by dose curve; note: nearly all actives have a fitted effect of over 15% in size)
Summary of the method: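 Rat S16 Schwann cells with beta-Lac driven by a PMP22 intronic element, compound-treated 24 h at 37 °C. LiveBLAzer FRET B/G read: 460 nm normalized to potassium clavulanate vs DMSO; 535 nm FRET as viability; concentration-effect curves classified.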

[5] = qHTS of Trypanosoma Brucei Inhibitors: LOPAC Validation (AID 624147)
Summary of the method: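 T. brucei PYK with substrate was exposed to pin-transferred compounds across a concentration series, then started with 130 uM ADP (final). After 45 min at room temperature, Kinase-Glo Plus luminescence was read, normalized and curve-fitted.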

[6] = target: Luciferin 4-monooxygenase (Photinus pyralis) (UniProt P08659); experiment: Biochemical firefly luciferase enzyme assay for NPC (AID 624030);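 note: purified P. pyralis luciferase at 10 nM with luciferin and ATP substrate; series mostly up to about 59 µM; nearly all actives have a fitted effect of over 70% in size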
Sequence of Luciferin 4-monooxygenase (Photinus pyralis) (P08659 whole entry, looked up): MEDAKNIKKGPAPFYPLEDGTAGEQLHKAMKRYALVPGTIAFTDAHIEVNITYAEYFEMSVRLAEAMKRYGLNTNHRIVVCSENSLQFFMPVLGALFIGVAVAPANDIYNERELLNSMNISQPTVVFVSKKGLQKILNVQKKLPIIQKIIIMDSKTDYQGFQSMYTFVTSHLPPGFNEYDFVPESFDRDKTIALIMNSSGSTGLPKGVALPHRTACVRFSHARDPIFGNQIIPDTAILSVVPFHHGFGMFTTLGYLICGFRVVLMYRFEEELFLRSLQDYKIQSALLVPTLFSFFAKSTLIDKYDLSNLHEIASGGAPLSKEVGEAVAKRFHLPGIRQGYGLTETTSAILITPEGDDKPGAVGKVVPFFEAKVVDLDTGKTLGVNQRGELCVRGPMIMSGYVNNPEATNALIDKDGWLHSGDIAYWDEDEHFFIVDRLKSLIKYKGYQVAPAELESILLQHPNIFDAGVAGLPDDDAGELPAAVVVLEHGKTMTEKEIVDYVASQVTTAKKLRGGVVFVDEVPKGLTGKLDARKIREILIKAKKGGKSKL
Summary of the method: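 Counter-screen for direct inhibition of the luciferase enzyme by approved-drug library compounds, run at 10 nM enzyme in 50 mM Tris acetate (final). Luminescence was read within 5 min of enzyme-buffer addition and normalized to PTC124 versus DMSO (0%).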

[7] = target: Glutaminase kidney isoform, mitochondrial (Homo sapiens) (UniProt O94925); experiment: qHTS for Inhibitors of Glutaminase (GLS): LOPAC Validation (AID 624146);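 note: glutamate product detected by oxidase and peroxidase coupled Amplex red fluorescence gain; series mostly up to about 46 µM; nearly all actives have a fitted effect of over 60% in size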
Sequence of Glutaminase kidney isoform, mitochondrial (Homo sapiens) (O94925 whole entry, looked up, canonical isoform): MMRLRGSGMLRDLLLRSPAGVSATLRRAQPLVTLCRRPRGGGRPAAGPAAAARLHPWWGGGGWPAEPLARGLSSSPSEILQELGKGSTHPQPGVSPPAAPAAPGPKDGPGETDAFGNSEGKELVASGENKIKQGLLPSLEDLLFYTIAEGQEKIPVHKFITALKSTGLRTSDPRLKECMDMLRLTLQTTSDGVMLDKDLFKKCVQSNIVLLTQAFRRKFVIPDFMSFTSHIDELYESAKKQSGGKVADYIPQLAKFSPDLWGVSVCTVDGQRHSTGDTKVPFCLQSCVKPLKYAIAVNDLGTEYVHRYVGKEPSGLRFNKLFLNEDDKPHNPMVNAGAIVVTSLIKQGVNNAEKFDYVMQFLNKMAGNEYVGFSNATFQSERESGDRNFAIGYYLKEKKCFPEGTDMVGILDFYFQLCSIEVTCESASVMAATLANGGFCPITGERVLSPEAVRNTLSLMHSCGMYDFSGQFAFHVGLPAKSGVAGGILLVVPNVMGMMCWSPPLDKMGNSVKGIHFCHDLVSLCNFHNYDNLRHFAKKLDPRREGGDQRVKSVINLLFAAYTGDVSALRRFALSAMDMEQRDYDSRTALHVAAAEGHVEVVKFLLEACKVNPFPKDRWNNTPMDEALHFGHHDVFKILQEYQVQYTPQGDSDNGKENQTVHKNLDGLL
Summary of the method: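 Read-out is an Amplex red fluorescence increase coupled through glutamate oxidase and HRP, measured before and after 30 min room-temperature incubation. hKGA is in 45 mM KH2PO4 (pH 8.2) with 0.02% Tween-20; glutamine added as 1mM solution.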

Measured: Potency

O=c1c(O)c(-c2ccc(O)c(O)c2)oc2cc(O)cc(O)c12
not listed: [6] | [7]
inactive: all other assays above

CN(CCOc1ccc(NS(C)(=O)=O)cc1)CCc1ccc(NS(C)(=O)=O)cc1
inactive: [6] | [2] | [3]

NC(CO)C(=O)NNCc1ccc(O)c(O)c1O (centres undefined)
inactive: [1] | [5]

Cc1cc(C(C)(C)C)cc(C)c1CC1=NCCN1
not listed: [1] | [4]
inactive: all other assays above

Cc1cnc(C(=O)NCCc2ccc(S(=O)(=O)NC(=O)NC3CCCCC3)cc2)cn1
inactive: [6] | [2] | [3] | [5]
